Source: PubChem BioAssay (Sanford-Burnham Center for Chemical Genomics)
In the library only some 28% were active in any assay of this set; here they are far more common.
CD11b adhes inh – blocks human CD11b/CD18 adhesion to fibrinogen | inhibition, % at 10 µM | P05107+P11215 | hit rate 0.54% among 93,000 | K562 CD11b/CD18 adhesion to fibrinogen, ATPlite luminescence; Mn2+ added to activate the integrin;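 active = primary inhibition of 50% or more at 10 µM, then 40% or more on retest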
CYP2C19 act – increases human CYP2C19 enzyme activity. recombinant CYP2C19, luciferin-H EGE luminescence; stronger effect = higher value; 0 = fully inhibited enzyme, 1 = untreated enzyme. activation factor at 5 µM. 96,000 tested, under 10 active. AID 1025;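 active = activation factor of at least 2 at 5 µM in the primary screen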;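 also: 0 = wells with 2.5 mM tranylcypromine and 1 = vehicle-only wells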
Target sequence (P33261 whole entry, looked up): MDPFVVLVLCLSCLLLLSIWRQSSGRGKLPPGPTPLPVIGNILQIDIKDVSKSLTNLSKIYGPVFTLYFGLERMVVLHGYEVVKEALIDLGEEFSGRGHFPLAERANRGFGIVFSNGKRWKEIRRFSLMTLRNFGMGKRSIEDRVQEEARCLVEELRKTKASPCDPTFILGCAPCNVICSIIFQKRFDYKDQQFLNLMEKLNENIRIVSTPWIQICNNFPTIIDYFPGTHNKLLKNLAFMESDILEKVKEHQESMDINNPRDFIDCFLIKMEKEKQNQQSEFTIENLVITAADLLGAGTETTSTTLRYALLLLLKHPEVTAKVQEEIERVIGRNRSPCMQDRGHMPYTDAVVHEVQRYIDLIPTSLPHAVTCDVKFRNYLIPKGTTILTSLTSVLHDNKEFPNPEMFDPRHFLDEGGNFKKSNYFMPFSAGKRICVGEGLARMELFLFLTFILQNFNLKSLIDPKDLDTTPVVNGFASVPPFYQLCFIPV
CD11b adhes enh – enhancers of human CD11b/CD18 binding to fibrinogen; activation, % at 10 µM; hit rate 0.07% among 93,000; K562 CD11b/CD18 adhesion to fibrinogen, ATPlite luminescence; AID 1499;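 active = 10 µM primary screen giving 50% or more activity, confirmed by 40% or more on retest at that dose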
CYP2C19 inhib – inhibitors of human CYP2C19; AID 778; hit rate 21% among 96,000; inhibition, % at 5 µM; CYP2C19 Supersomes, luciferin-H EGE luminescence, 30 min; P33261;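 active = CYP2C19 inhibition above a set limit at 5 µM in the primary screen, cut at about 50% in these data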;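 also: plate controls were negative control wells for no effect and 2.5 mM tranylcypromine positive control for full effect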
CYP2C9 activ – CYP2C9 (human) activation; hit rate 1.4% among 96,000; P11712; recombinant CYP2C9, luciferin-H conversion, luminescence; stronger effect = higher value; factor 1 = untreated enzyme, 0 = blocked; activation factor at 5 µM;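 active = activation factor of 2 or more for CYP2C9 at a 5 µM dose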;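 also: 0 = sulfaphenazole-blocked wells and 1 = vehicle-only wells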
CYP2C9 inhib – human CYP2C9 inhibition | CYP2C9 Supersomes, luciferin-H conversion, luminescence | AID 777 | inhibition, % at 5 µM | hit rate 20% among 96,000 | P11712;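 active = blocking of liver enzyme CYP2C9 beyond about 50% at 5 µM, limit read from the data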
* marks the source's active call; other numbers are inactive results; · = no result shown.

SMILES	CD11b adhes inh	CYP2C19 act	CD11b adhes enh	CYP2C19 inhib	CYP2C9 activ	CYP2C9 inhib
CCOC(=O)c1c(C)c(C(=O)Nc2ccc3c(c2)OCO3)c(C)n1C	·	0.7	·	28	1.2	-16
O=C(NC1CCCC1)C(Cc1ccccc1)n1cccc1 (stereo not drawn)	-6	0.8	6	24	0.6	35
Cc1ccc(-c2nc(CSCC(=O)N3CCCC3)c(C)o2)cc1	·	0.9	·	10	0.8	18
CCCC(=O)Nc1ccc2oc(-c3ccncc3)nc2c1	-16	0.4	-2	56*	0.2	78*
Cc1nc2c(C(=O)N3CCOCC3)cnn2c(C)c1Cc1cccc(Cl)c1	-3	0.7	-7	31	0.8	24
CCn1c(SCC(N)=O)nc2sc3c(c2c1=O)CCCC3	-11	0.9	-1	14	0.4	55*
CCn1c(/C=C/N(C)c2ccccc2)[n+](CC)c2ccc(Cl)cc21	19	1	-4	2	0.8	16
Cc1nc(Nc2ccncc2)c2oc3ccccc3c2n1	-13	0.9	2	7	1.1	-5
N#CCCn1c(SCC(=O)NCCc2ccc(F)cc2)nc2ccccc21	-8	0.2	-2	82*	0.5	47
CCN1C(=O)C2C(C1=O)N1C(c3ccccc3)C3C(=O)N(CC)C(=O)C3N1C2c1ccccc1 (stereo not drawn)	-10	0.9	-2	5	0.8	19
NC(=O)C1CCN(CCC(=O)Nc2cccc(Cl)c2)CC1	-6	0.8	0	18	0.9	10
Nc1nonc1C(=O)NCCNS(=O)(=O)c1ccc(Br)cc1	2	0.4	8	60*	1.1	-13
COc1ccc(-c2[nH]ncc2-c2csc(C)n2)c(O)c1	13	·	-2	·	·	·
O=C(COC(=O)Cc1cccs1)Nc1ccc(F)c(F)c1F	6	0.3	-2	75*	0.8	25
O=[N+]([O-])c1ccc(NCCCNS(=O)(=O)c2ccc(Cl)cc2)c(Cl)c1	8	0.3	1	72*	0.5	49
Cc1ccc(C)c(Cn2nnc3c(=O)[nH]c(C4CCCN(C(=O)CC(C)C)C4)nc32)c1 (stereo not drawn)	13	0.4	-1	61*	0.2	79*
COc1ccc(CNc2nc(NCc3ccc(OC)cc3)n(C(=O)c3ccccc3[N+](=O)[O-])n2)cc1	·	0.6	·	40	0.3	70*
O=C(Nc1ccc(Cl)c([N+](=O)[O-])c1)C(Sc1ccccc1)c1ccccc1 (stereo not drawn)	99	·	-8	·	·	·
Brc1cccc(-c2nnc3n2CCCCC3)c1	-1	0.5	-3	53*	0.9	9
Fc1ccc(-c2nc3ccncc3[nH]2)cc1	-1	0.5	-2	47	0.4	62*
Cc1ccc2oc(C(Cl)(Cl)Cl)cc(=O)c2c1	8	0.5	-1	53*	0.6	44
CC(C)(C)NS(=O)(=O)c1ccc(NS(=O)(=O)Cc2ccccc2)cc1	-15	0.3	-1	72*	0.2	81*
Cc1cccc(NC(=O)c2cc(NC(=O)CCCC(=O)O)ccc2Cl)n1	5	1	-5	1	1.3	-33
CC1CCCC(C)N1C(=O)Cn1c(SCC(=O)NCc2ccc3c(c2)OCO3)nc2ccccc21 (stereo not drawn)	-15	0.4	-3	64*	0.1	90*
CC(C)OC(=O)CCCCCN1C(=O)CSC1=S	-29	0	-1	99*	0.1	91*
O=C1C2CC=C(Cl)CC2C(=O)N1CCCCCCN1C(=O)C2CC=C(Cl)CC2C1=O (stereo not drawn)	6	0.3	1	75*	0.2	82*
COc1ccc2c(c1)c(=O)oc1cc(OCC(=O)N3CCCC(C)C3)ccc12 (stereo not drawn)	·	0	·	99*	0.6	44
CCOc1ccc(N(CC(=O)NCc2ccc(F)cc2)S(=O)(=O)c2c(C)noc2C)cc1	-7	0.7	0	34	1	-2
CCOc1ccc(C(=O)NCc2cccnc2)cc1	11	0.6	5	44	0.9	8
